According to the supplement of paper PMC10849652:
Of roughly 8,800 targets only a part is listed; those with a hit were picked by preference. About 0.5% of all pairs of compound and target were hits.

Experiments:
Assay in all cases: log2 fold change, soluble protein after heating vs DMSO (PISA); higher = thermal stabilisation; K562 lysate, 10 uM; active = over 0.2 and 3.5 SD of the protein, either way, in both replicates (recomputed)
[1] = compound: C1=CC=C(C=C1)[C@H](COC2=CC3=C(C=C2)NC(=O)N3)NC(=O)C4=CC=CN(C4=O)CC5=CC(=C(C=C5)F)F
In short: (§1)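 The values are log-two fold changes in thermal stability compared with solvent controls and come from duplicates. They were obtained by TMTpro 16plex LC-MS/MS, with channel sums equalised, on the supernatant after 21,000xg for 90 min. That supernatant came from crude K562 extract at 1 mg/mL protein treated with 10 μM compound for 30 min, heated for 3 min across 48°C-58°C, pooled and brought to 0.5% NP-40 at 4°C.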

[2] = compound: CC1=C(SC2=C1C(=N[C@H](C3=NN=C(N32)C)CC(=O)N)C4=CC=C(C=C4)Cl)C
In short: as §1

[3] = compound: CC1=C2C(=CC=C1)N=C(N(C2=O)C3=CC=CC=C3C)CN4C=NC5=C(N=CN=C54)N
In short: as §1

[4] = compound: Cc1sc2c(c1C)C(c1ccc(Cl)cc1)=N[C@@H](CC(=O)OC(C)(C)C)c1nnc(C)n1-2
In short: as §1

[5] = compound: c1ccc([C@@H]2C[C@H]2NC2CCNCC2)cc1
In short: as §1

Measured: log2 fold change

STAT2 (UniProt P52630)
Sequence of UniProt P52630 (P52630 whole entry, looked up): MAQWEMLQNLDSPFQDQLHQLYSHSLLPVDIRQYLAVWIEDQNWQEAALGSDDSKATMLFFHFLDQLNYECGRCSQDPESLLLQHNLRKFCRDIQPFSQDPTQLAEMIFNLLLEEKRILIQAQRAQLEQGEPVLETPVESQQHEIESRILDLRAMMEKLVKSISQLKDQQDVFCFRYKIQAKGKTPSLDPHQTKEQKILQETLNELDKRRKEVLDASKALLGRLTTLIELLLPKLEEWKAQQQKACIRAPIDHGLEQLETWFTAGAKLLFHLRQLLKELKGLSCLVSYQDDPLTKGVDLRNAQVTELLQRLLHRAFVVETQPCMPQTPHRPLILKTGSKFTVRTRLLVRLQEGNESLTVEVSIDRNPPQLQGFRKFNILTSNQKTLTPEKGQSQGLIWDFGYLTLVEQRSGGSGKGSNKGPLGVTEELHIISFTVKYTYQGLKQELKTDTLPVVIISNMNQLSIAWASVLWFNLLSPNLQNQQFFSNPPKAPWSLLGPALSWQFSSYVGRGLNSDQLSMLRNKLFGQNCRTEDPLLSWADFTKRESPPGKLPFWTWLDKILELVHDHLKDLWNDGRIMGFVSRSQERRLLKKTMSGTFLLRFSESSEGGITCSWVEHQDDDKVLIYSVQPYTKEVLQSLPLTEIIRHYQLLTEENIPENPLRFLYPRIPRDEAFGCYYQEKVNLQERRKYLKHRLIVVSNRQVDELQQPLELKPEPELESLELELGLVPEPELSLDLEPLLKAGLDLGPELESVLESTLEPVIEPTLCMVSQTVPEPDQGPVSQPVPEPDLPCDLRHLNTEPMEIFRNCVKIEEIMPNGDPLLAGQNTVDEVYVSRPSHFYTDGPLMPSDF
inactive: [1] -0.033 | [2] 0.005 | [3] 0.043 | [4] 0.033 | [5] 0.017

SMN1 (UniProt Q16637)
Sequence of UniProt Q16637 (Q16637 whole entry, looked up): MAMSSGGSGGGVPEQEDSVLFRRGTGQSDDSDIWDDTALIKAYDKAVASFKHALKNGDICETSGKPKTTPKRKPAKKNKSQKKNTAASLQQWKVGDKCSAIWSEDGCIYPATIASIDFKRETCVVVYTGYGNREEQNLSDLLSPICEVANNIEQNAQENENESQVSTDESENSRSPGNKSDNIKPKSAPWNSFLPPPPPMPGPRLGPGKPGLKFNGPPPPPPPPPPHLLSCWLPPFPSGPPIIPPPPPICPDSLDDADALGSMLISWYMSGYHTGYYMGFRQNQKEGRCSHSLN
inactive: [1] 0.083 | [2] -0.054 | [3] 0.054 | [4] -0.012 | [5] 0.024

SSBP3 (UniProt Q9BWW4)
inactive: [1] -0.113 | [2] -0.031 | [3] 0.062 | [4] -0.06 | [5] -0.005

SNRNP40 (UniProt Q96DI7)
inactive: [1] 0.023 | [2] -0.03 | [3] 0.012 | [4] 0 | [5] -0.002

SVIP (UniProt Q8NHG7)
Sequence of UniProt Q8NHG7 (Q8NHG7 whole entry, looked up): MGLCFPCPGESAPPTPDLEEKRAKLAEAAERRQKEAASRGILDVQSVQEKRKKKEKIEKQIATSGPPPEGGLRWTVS
inactive: [1] 0.02 | [2] -0.048 | [3] -0.052 | [4] -0.069 | [5] -0.028

SLC16A1 (UniProt P53985)
inactive: [1] -0.015 | [2] 0.002 | [3] 0.042 | [4] 0.077 | [5] -0.245

STK38 (UniProt Q15208)
Sequence of UniProt Q15208 (Q15208 whole entry, looked up): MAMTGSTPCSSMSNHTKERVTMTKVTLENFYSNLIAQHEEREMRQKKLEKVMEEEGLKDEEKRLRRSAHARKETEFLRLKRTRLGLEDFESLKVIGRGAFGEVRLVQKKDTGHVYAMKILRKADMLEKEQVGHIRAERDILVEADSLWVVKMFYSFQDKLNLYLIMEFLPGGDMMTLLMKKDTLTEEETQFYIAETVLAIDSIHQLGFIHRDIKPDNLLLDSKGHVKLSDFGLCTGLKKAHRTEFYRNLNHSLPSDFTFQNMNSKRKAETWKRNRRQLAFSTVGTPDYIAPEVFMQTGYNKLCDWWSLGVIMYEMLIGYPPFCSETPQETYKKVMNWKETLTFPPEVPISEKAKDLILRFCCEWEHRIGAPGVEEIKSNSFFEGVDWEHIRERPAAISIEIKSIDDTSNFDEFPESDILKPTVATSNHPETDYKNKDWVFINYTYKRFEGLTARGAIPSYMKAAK
inactive: [1] -0.089 | [2] -0.02 | [3] -0.014 | [4] -0.012 | [5] -0.066

SRPK1 (UniProt Q96SB4)
inactive: [1] -0.002 | [2] -0.023 | [3] 0.004 | [4] -0.015 | [5] -0.025

SRSF7 (UniProt Q16629)
Sequence of UniProt Q16629 (Q16629 whole entry, looked up): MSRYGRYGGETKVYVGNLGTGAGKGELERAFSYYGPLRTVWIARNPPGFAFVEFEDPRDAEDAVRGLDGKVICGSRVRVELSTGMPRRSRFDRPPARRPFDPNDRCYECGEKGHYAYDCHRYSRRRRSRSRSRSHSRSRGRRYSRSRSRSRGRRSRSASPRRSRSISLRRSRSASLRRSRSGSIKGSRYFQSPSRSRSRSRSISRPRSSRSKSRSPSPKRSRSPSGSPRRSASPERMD
inactive: [1] -0.005 | [2] 0.023 | [3] 0.04 | [4] 0.025 | [5] -0.045

SHCBP1 (UniProt Q8NEM2)
Sequence of UniProt Q8NEM2 (Q8NEM2 whole entry, looked up): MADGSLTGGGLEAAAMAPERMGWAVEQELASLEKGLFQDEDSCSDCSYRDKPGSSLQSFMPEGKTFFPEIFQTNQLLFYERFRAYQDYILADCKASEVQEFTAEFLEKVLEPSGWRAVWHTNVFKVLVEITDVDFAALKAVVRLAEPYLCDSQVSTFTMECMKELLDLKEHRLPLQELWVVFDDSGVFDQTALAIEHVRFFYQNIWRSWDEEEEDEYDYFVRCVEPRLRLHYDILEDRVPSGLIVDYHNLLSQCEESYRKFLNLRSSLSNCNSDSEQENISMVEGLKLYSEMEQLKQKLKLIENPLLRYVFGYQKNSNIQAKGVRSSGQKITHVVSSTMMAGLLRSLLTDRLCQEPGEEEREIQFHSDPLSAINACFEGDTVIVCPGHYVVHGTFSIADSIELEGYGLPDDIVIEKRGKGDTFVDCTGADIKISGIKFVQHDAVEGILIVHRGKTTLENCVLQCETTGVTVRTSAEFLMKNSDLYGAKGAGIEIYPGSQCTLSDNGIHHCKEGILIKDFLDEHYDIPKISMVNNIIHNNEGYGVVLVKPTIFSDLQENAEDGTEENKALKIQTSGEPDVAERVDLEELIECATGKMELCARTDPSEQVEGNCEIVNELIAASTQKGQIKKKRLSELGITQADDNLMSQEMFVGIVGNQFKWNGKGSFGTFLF
inactive: [1] 0.056 | [2] 0.012 | [3] -0.032 | [4] -0.022 | [5] -0.039

SLC27A4 (UniProt Q6P1M0)
inactive: [1] 0.106 | [2] -0.006 | [3] 0.054 | [4] -0.002 | [5] 0.121

STK24 (UniProt B4DR80)
inactive: [1] -0.025 | [2] 0.003 | [3] -0.041 | [4] -0.019 | [5] -0.055

SRSF9 (UniProt Q13242)
Sequence of UniProt Q13242 (Q13242 whole entry, looked up): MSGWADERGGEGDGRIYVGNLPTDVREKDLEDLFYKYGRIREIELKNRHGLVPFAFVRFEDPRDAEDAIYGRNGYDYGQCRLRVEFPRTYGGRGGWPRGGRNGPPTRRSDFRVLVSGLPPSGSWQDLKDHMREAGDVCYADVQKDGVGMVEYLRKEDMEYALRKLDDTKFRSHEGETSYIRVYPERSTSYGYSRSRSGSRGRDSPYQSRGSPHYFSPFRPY
inactive: [1] 0.015 | [2] 0.024 | [3] -0.076 | [4] 0.06 | [5] -0.014

SHC1 isoform 6 (UniProt P29353)
inactive: [1] 0.019 | [2] 0.006 | [3] 0.056 | [4] 0.087 | [5] 0.25

SLC39A11 (UniProt Q8N1S5)
inactive: [1] 0.022 | [2] -0.041 | [3] 0.063 | [4] 0.186 | [5] 0.036

SPAG5 (UniProt Q96R06)
Sequence of UniProt Q96R06 (Q96R06 whole entry, looked up): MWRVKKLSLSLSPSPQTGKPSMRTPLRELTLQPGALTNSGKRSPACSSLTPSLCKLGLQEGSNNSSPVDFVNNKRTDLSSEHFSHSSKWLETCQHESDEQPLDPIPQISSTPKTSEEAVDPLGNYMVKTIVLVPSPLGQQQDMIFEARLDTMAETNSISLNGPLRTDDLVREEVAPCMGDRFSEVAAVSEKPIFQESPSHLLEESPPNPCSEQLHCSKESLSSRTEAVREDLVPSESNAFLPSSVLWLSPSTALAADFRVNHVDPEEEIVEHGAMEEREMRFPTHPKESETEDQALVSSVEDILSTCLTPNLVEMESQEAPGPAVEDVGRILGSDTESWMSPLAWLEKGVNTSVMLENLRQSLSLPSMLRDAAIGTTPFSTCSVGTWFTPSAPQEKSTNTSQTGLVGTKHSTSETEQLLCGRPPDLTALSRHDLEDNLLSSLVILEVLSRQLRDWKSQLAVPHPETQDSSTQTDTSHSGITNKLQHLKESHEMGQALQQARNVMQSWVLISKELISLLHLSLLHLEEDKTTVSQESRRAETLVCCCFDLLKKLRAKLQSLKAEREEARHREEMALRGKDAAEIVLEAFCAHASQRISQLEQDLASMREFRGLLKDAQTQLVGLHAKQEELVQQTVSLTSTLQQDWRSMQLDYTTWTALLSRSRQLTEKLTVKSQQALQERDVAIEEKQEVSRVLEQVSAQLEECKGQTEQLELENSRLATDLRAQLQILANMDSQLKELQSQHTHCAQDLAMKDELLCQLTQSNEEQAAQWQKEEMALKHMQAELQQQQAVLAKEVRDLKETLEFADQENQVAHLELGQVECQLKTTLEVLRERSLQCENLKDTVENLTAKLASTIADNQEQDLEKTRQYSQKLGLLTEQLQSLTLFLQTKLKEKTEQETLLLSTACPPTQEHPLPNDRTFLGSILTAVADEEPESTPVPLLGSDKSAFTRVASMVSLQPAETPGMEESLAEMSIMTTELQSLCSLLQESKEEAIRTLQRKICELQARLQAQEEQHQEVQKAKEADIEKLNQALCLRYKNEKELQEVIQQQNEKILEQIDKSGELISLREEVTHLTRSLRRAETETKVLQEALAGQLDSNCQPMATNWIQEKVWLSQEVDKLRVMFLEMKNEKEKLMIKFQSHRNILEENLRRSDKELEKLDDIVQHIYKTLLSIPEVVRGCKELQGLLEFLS
inactive: [1] 0.006 | [2] 0.004 | [3] 0.021 | [4] 0.013 | [5] 0.026

STK11IP (UniProt Q8N1F8)
inactive: [1] 0.002 | [2] 0.072 | [3] 0.019 | [4] 0.019 | [5] 0.015

SNX6, A0A0A0MRI2
inactive: [1] 0.014 | [2] 0.006 | [3] 0.016 | [4] 0.017 | [5] 0.115

STOML2 (UniProt Q9UJZ1)
inactive: [1] -0.008 | [2] 0.004 | [3] -0.027 | [4] -0.025 | [5] -0.008

SSB (UniProt E7ERC4)
inactive: [1] -0.137 | [2] 0.12 | [3] 0.186 | [4] -0.105 | [5] 0.444

SLC38A1 (UniProt Q9H2H9)
Sequence of UniProt Q9H2H9 (Q9H2H9 whole entry, looked up): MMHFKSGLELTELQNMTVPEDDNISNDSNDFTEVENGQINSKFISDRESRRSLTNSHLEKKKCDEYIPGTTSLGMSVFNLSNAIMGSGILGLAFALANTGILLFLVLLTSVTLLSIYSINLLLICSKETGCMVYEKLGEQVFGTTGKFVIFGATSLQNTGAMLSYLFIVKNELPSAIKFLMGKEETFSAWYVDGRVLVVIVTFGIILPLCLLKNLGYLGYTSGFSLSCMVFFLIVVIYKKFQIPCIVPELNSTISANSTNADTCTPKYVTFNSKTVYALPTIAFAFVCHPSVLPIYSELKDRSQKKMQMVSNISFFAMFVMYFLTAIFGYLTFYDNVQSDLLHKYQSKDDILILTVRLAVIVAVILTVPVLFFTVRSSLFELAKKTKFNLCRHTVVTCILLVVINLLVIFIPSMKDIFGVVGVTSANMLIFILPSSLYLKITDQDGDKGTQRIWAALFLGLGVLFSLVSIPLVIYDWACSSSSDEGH
inactive: [1] 0.055 | [2] -0.116 | [3] 0.06 | [4] -0.116 | [5] -0.128

SLC29A2 (UniProt Q14542)
inactive: [1] 0.106 | [2] 0.001 | [3] 0.044 | [4] -0.116 | [5] -0.233

SLC12A6 (UniProt Q9UHW9)
inactive: [1] 0.006 | [2] 0.017 | [3] 0.017 | [4] 0.036 | [5] 0.008

SPHK1 isoform 2 (UniProt Q9NYA1)
Sequence of UniProt Q9NYA1 (Q9NYA1 whole entry, looked up): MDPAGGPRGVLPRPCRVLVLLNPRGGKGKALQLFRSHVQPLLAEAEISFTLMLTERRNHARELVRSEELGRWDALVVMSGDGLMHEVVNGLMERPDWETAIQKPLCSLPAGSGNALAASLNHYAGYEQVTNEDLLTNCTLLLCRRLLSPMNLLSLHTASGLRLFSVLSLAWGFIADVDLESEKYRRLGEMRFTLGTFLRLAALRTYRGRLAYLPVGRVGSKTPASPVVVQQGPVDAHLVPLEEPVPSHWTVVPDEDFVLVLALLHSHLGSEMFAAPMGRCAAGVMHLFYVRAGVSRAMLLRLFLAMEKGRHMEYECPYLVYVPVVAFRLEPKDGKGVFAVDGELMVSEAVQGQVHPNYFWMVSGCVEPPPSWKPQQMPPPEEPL
inactive: [1] -0.014 | [2] -0.034 | [3] -0.038 | [4] -0.003 | [5] 0.092
